In ChEMBL document CHEMBL4513216, “Probing the Open Global Health Chemical Diversity Library for Multistage-Active Starting Points for Next-Generation Antimalarials” (ACS Infect Dis, 2020):
Hit rate of the full screen: of about 69,000 compounds, about 8,600 (12%) showed an effect of 50% or more. The list comes from a sample in which strong results are over-represented; it also holds similar structures and randomly drawn compounds.

Test system: Plasmodium berghei
Assay: Screen against P. berghei liver stage (PbLuc), transformed with Luciferase, at 10uM
Type: functional, HepG2
Details: tested at 10 uM

Structure (SMILES) | INHIBITION [%]
O=C(NC[C@H]1C[C@@H]2CCN1C[C@@H]2CN1CCOCC1)Nc1ccsc1 | 41.1
CCc1ccccc1C(=O)N1CCCC1CC(=O)c1cnn(C)c1 (stereo not drawn) | 30.6
CCC(NC(=O)NCc1cccc(N(C)C)n1)c1ccccc1OC (stereo not drawn) | 6.83
CC[C@@H]1N(CC2CCC2)CCC[C@]12CCC(=O)N2Cc1ccncc1 | -8.51
CCN(C)C[C@@H]1CN(S(=O)(=O)c2cccc(Cl)c2)C[C@@H]1CO | 57.6
Cc1ccnc(NC(=O)C2CCN(CCCn3ccnc3)CC2)c1 | 61.9
COc1ccc(-c2cc3nn(CC(=O)NC(C)C)c(=O)n3c(C)n2)cc1 | 53.2
CCSc1ccccc1C(=O)NCCN1CCC(c2cccs2)CC1 | 38
CN(Cc1csc(-c2ccccc2)n1)Cc1ncccc1C(=O)O | 25.5
Cc1cc2ccccc2n1CCC(=O)N1CCC2(CC1)CNC(=O)C2 | 29.4
CC(=O)c1ccccc1-c1nc(CC2CCN(C)CC2)no1 | 24.7
CCOCc1ncn2c1CN(S(=O)(=O)c1ccc(C)cc1)CC2 | -51.9
CNC(=O)NC(=O)C(C)N1CCCc2cc(OC)ccc2C1 (stereo not drawn) | -25.1
COc1cccc(CN(C)Cc2nc(C(C)C)no2)c1 | 61.9
CCN1CC(C(=O)NC(C)(C)C(=O)OC)CC1=O (stereo not drawn) | -10.3
c1cnc(CC2COCCN(C3CCCCC3)C2)cn1 (stereo not drawn) | 14
O=C(NCc1ccccn1)[C@@H]1CCO[C@@H]2CCN(Cc3ccoc3)C[C@H]21 | 54.6
Cc1noc(C(C)C)c1C(=O)NCc1ccc2c(c1)OCCO2 | -28.4
COCC(=O)N1CCN(C(=O)C2(c3ccc(C)c(OC)c3)CC2)CC1 | 50.9
CC(=O)N1CCCC(Cc2cnc(C(=O)N3CCC(C)CC3)cn2)C1 (stereo not drawn) | 6.32
CNC(=O)C1Cn2ccnc2C2(CCN(Cc3cccnc3)CC2)O1 (stereo not drawn) | 43.2
Cc1ccsc1-c1nc(CN(C)Cc2noc(C(C)C)n2)c(C)o1 | 30
O=C(CCCc1cn[nH]c1)N1C[C@@H](CN2CCCCCC2)[C@@H](CO)C1 | 52.2

Structure (SMILES) | INHIBITION [%]
Cc1ccccc1N1CCN(C(=O)c2cnc(C3CC3)nc2)C(C)C1 (stereo not drawn) | 43
CCc1ccc(S(=O)(=O)N2CCCC3(CCCN3S(C)(=O)=O)C2)cc1 (stereo not drawn) | -12.2
COc1ncccc1C(=O)N1CC[C@H]2C[C@H](c3nnc(C)[nH]3)O[C@@H]2C1 | 15.4
Cc1ccc(CN2CCOC3(COCCN(Cc4ccncc4)C3)C2)o1 (stereo not drawn) | 14
CSCCC(NC(=O)c1ccccc1)C(=O)N(C)Cc1ccsc1 (stereo not drawn) | 16.1
Cc1cc(S(=O)(=O)N(CCO)C2CC2)ccc1F | 26.1
CS(=O)(=O)N1CCC(Nc2ccnc3ccc(Cl)cc23)CC1 | -20.6
CC(C)CCN(C(=O)c1ccc(-n2ncc(C#N)c2N)cc1)C1CC1 | 19.5
Cc1nn(C)c(Oc2cccc(F)c2)c1NC(=O)C1CCCO1 (stereo not drawn) | 29.8
CC(C)CCNC(=O)c1ccc(-n2cnc3ccccc3c2=O)cc1 | 26.8
COCCCN1CCC(N(Cc2noc(C)n2)C(C)=O)C1 (stereo not drawn) | 16.9
Cc1ccnc(C2CCN(c3ccnc(C)n3)C2)n1 (stereo not drawn) | 10.9
Cc1c(C2CCCN(C(=O)c3ccn(C)n3)C2)n2c(nc1=O)CCC2 (stereo not drawn) | -9.32
Cc1csc(CCCNC(C)CC(=O)Nc2ccc(F)cc2)n1 (stereo not drawn) | 40
CCNC(=O)[C@@H]1C[C@@H](N)CN1Cc1ccc2cccc(Cl)c2n1 | 11.9
O=C1CSC(c2ccccc2)c2c(n(C3CCOCC3)[nH]c2=O)N1 (stereo not drawn) | 32.2
CC(C)c1ccc(OCCNC(=O)CN2CCN(C)CC2C)cc1 (stereo not drawn) | 32.7
O=C(NC1CCN(c2ncccn2)CC1)c1cc2c([nH]c1=O)CCC2 | -46.5
Cc1ccccc1CN1CCCC1c1cccc(Nc2nccs2)n1 (stereo not drawn) | 71.8
Cc1nc2c(c(NCCc3nc4c(s3)CCCC4)n1)CCNCC2 | 25.8
O=C1NC2(CCN(Cc3cccnc3)CC2)CC1c1cccnc1 (stereo not drawn) | -12.1
O=C1[C@H]2CN(Cc3ccoc3)C[C@H]2CN1CCN1CCCC1 | 3.81
NC(=O)[C@@H]1CN2CCN(C(=O)C3CC3)C[C@@H]2[C@H]1c1ccccc1 | 16.9

Structure (SMILES) | INHIBITION [%]
CC(Cn1cccn1)NC(=O)c1ccsc1 (stereo not drawn) | 15.7
CC(CCN1CCCC1=O)NCc1cnc(C2CCC2)s1 (stereo not drawn) | 54.4
Cn1cc(C(=O)NCc2cncc3c2CCN(CC2CC2)C3)cn1 | 28.5
Cc1nn(C)c(C)c1-c1ccnc(N(C)Cc2nc(C(C)C)no2)n1 | 68.2
OC1(CNc2ccccc2)CCNCC1 | 20.9
O=c1cc(CN(Cc2ccco2)C2CC2)nc2ccc(Br)cn12 | 9.65
CCc1nc2c(N3CCC4(CC3)CC(=O)N(CC(C)C)C4)ncnc2o1 | 87.2
O=C(O)C1CN(c2cccc(Cl)c2)CCO1 (stereo not drawn) | -6.92
Cc1nn(CCC(=O)N(C)Cc2c(Cl)cnn2C)cc1Br | 18.3
CCN1CCCC(C)(C(=O)NCc2nccn2Cc2ccccc2)C1 (stereo not drawn) | 47.2
COc1ccc(Oc2cccnc2)cc1CN1CCCC1 | 49.4
Cc1noc2nc(C3CCN(CC4=CCCOC4)CC3)cc(C(F)F)c12 | 39.8
CC(=O)N1CCC(N2CCN(Cc3ccc(C)o3)C(CCO)C2)CC1 (stereo not drawn) | 33.7
O=C1CC(c2ccsc2)c2snc(C(=O)O)c2N1 (stereo not drawn) | 72.6
CS(=O)(=O)NC1CCCN(C(=O)NCc2cccnc2)C1 (stereo not drawn) | -6.62
CCCn1cc(NC(=O)c2ccc(S(C)(=O)=O)cc2)ccc1=O | -5.65
Cc1nnc(NC(=O)NC2CCCc3c2cnn3CCO)s1 (stereo not drawn) | 38
O=C(C1CCOCC1)N1C[C@@H]2CN(Cc3ccsc3)CCO[C@@H]2C1 | 22.9
NC(=O)CN1CCCC1c1csc(Nc2cnccn2)n1 (stereo not drawn) | 51.5
CCc1nc2n(n1)CC(NCc1nc(C)ccc1O)CC2 (stereo not drawn) | -15
CCOc1cc(C(=O)N2CCOCC2)cc2occc12 | 36.6
CC(C)(C)n1ncc2c1CCCC2NCc1ccsc1 (stereo not drawn) | 50.1
